Data from the supplement of paper PMC13380429.

Test system: Vero E6 infected with SARS-CoV-2
Assay: inhibition of SARS-CoV-2 cytopathic effect; higher = more antiviral protection, active = above 15
Conditions: 48 h

Measured: inhibition of SARS-CoV-2 cytopathic effect

CCNC(=O)c1n[nH]c(-c2cc(Cl)c(O)cc2O)c1-c1ccc(OC)cc1
inactive: 1 nM -4.03% | 8.33 nM -4.15% | 100 nM -2.27% | 833.33 nM -3.38% | 10000 nM -0.29%

O=P(O)(O)CN(CCN(CP(=O)(O)O)CP(=O)(O)O)CP(=O)(O)O
inactive: 1 nM -3.44% | 8.33 nM 0.56% | 100 nM -0.33% | 833.33 nM 2.43% | 10000 nM -1.39%

C[C@]12CCC(=O)C=C1C=C[C@@H]1[C@@H]2CC[C@@]2(C)[C@H]1CC[C@@]21CCC(=O)O1 [canrenone]
inactive: 1 nM -1.44% | 8.33 nM -1.41% | 100 nM -2.85% | 833.33 nM -2.53% | 10000 nM 6.34%

CN1CCN(c2cccc(Nc3nc4c(-c5ccc(S(C)(=O)=O)cc5)cccn4n3)c2)CC1
inactive: 1 nM -0.26% | 8.33 nM 0.06% | 100 nM 0.85% | 833.33 nM -0.58% | 10000 nM -4.01%

CC(C)[C@@H](C(=O)Nc1nccs1)c1ccc(Cl)cc1
inactive: 1 nM 0.5% | 8.33 nM 0.66% | 100 nM 1.05% | 833.33 nM 1.87% | 10000 nM 1.55%

Cc1cc(C(C#N)c2ccc(Cl)cc2)c(Cl)cc1NC(=O)c1cc(I)cc(I)c1O (stereo not given) [closantel]
inactive: 1 nM 0.26% | 8.33 nM 1.55% | 100 nM 1.07% | 833.33 nM 3.04% | 10000 nM 5.87%

CN(C)CCOC(c1ccccc1)c1ccccc1 [diphenhydramine]
inactive: 1 nM 0.83% | 8.33 nM 0.08% | 100 nM -0.85% | 833.33 nM 0.48% | 10000 nM -0.92%

O=C(Nc1cnccc1Cl)N1CCN(Cc2ccc3c(c2)OC(F)(F)O3)CC1
inactive: 1 nM 1.58% | 8.33 nM -1.35% | 100 nM 1.93% | 833.33 nM 0.76% | 10000 nM 0.7%

Nc1ncnc2c1ncn2[C@@H]1O[C@H](CO)C[C@H]1O [cordycepin]
inactive: 1 nM -1.1% | 8.33 nM 0.92% | 100 nM 1.03% | 833.33 nM -0.81% | 10000 nM -3.28%

C=C(c1ccc(C(=O)O)cc1)c1cc2c(cc1C)C(C)(C)CCC2(C)C [bexarotene]
inactive: 1 nM -0.21% | 8.33 nM -0.07% | 100 nM 0.42% | 833.33 nM 0.85% | 10000 nM 0.03%

CCOc1ccccc1C(N)=O [ethenzamide]
inactive: 1 nM 5.35% | 8.33 nM 3.1% | 100 nM 2.44% | 833.33 nM 2.62% | 10000 nM 4.34%

CCc1ccc2c(-c3cccc(Cl)c3)nc(=O)n(CC)c2n1
inactive: 1 nM -1.8% | 8.33 nM 0.23% | 100 nM 1.37% | 833.33 nM -1.65% | 10000 nM 0.57%

O=C(O)c1ccccc1NCCc1ccccc1 [tromaril]
inactive: 1 nM -2.04% | 8.33 nM 0.78% | 100 nM 1.18% | 833.33 nM 1.39% | 10000 nM 1.35%

NC(=O)NCCC[C@H](N)C(=O)O [L-citrulline]
inactive: 1 nM 0.06% | 8.33 nM -1.99% | 100 nM 1.8% | 833.33 nM 2.58% | 10000 nM 1.61%

C=C(C)[C@H]1CN[C@H](C(=O)O)[C@H]1CC(=O)O [kainic-acid]
inactive: 1 nM -1.66% | 8.33 nM 0.99% | 100 nM 0.37% | 833.33 nM -1.94% | 10000 nM -0.79%

CCCC(C)NC(=O)c1ccc(Cl)c(Cl)c1 (stereo not given)
inactive: 1 nM 1.38% | 8.33 nM 1.88% | 100 nM 1.26% | 833.33 nM -2.38% | 10000 nM -1.56%

CN1CCC[C@@H](CC2c3ccccc3Sc3ccccc32)C1 (racemic) [metixene]
inactive: 1 nM -0.25% | 8.33 nM 1.09% | 100 nM 1.62% | 833.33 nM -0.01%
active: 10000 nM 42.2%

CC(C(=O)O)c1ccc(N2Cc3ccccc3C2=O)cc1 (stereo not given) [indoprofen]
inactive: 1 nM 0.91% | 8.33 nM 0.93% | 100 nM 0.86% | 833.33 nM 1.21% | 10000 nM 0.49%

CCCC(=O)O [sodium-butyrate]
inactive: 1 nM -1.28% | 8.33 nM -0.1% | 100 nM 1.57% | 833.33 nM -0.53% | 10000 nM 0.24%

C1COC(NC(C2CC2)C2CC2)=N1 [rilmenidine]
inactive: 1 nM 2.93% | 8.33 nM 3.39% | 100 nM -2.62% | 833.33 nM -3.95% | 10000 nM -6.59%

O=C(O)CNC(=O)c1c(O)c2ccccc2n(Cc2ccccc2)c1=O
inactive: 1 nM -0.58% | 8.33 nM -1.09% | 100 nM 0.41% | 833.33 nM -0.62% | 10000 nM -1.13%
